# Several values for one entry are separate records, joined by “and”; a condition that tells them apart may be missing. Equal entries are not always repeated. Unmarked numbers belong to inactive results.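 The calls were made as follows, unless noted: active = efflux inhibition above 0.42, the validation set average plus 4 SD; inconclusive = no clear call, values can overlap the other calls; inactive = the rest.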 Peptide text beside a SMILES is read from it.
# Tested on: not listed separately
# Test: inhibitors of fungal efflux pumps CDR1, CDR2, MDR1, pilot screen, validation compound set, multiplex, phenotypic (AID 588506);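 also: Nile Red retained in cells so higher fluorescence means more efflux inhibition; 0 = negative control wells and 1 = enniatin B 25 µM full block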
# Conditions: S. cerevisiae pump-expressing triplex, Nile Red efflux flow cytometry; at 10 µM; hits give high values; the pumps come from Candida albicans
row,Compound,efflux inhibition (fraction of control)
1,CC(C)(C)OC(=O)N1CC(O)CC1C(=O)OCC(=O)c1ccc(Cl)cc1 (stereo not drawn),0.14
2,O=C(O)c1ccc(OCCn2ccnc2)cc1,0.36
3,CCOc1ccc2ccccc2c1CNc1nnnn1C,0.05
4,COc1ccccc1N1C(=O)C2CC(C)=C(C)CC2C1=O (stereo not drawn),-0.06
5,Cc1coc2c1c(C)cc1oc(=O)c(Cc3ccccc3)c(C)c12,-0.14
6,COc1cc2c3c(c1)C(C)CC(C)(C)N3C(=O)C2=O (stereo not drawn),0.37
7,NS(=O)(=O)c1cc2c(cc1Cl)NCNS2(=O)=O,0
8,O=C(O)C1Cc2ccccc2CN1S(=O)(=O)c1ccccc1 (stereo not drawn),-0.17
9,COc1cccc(C2CC(=O)C3=C(C2)Nc2ccccc2N(C(=O)CCC(=O)O)C3c2ccc(F)cc2)c1 (stereo not drawn),-0.13
10,CCC(C(=O)Nc1ccc2c(c1)OCCO2)c1ccccc1 (stereo not drawn),-0.03
11,COc1ccc(C2C(C(=O)c3ccco3)=C(O)C(=O)N2CC2CCCO2)cc1 (stereo not drawn),0.05
12,C=CCNC(=O)c1ccc(-c2cccc([N+](=O)[O-])c2)o1,-0.34
13,CC12CCC(C(=O)N(CCC#N)CCC#N)(CC1=O)C2(C)C (stereo not drawn),-0.03
14,CC(=O)c1c(C)c(C)c2n1CCn1c(C)ccc1-2,-0.09
15,COc1cc2cc(C)nc(Cc3cccc4ccccc34)c2cc1OC,0.04
16,Cc1oc2cc(O)cc(O)c2c(=O)c1-c1ccc2c(c1)OCCCO2,0.01
17,O=CNC1CCCc2c1[nH]c1ccc(Cl)cc21 (stereo not drawn),-0.04
18,COc1ccc2cc(C3(C)NC(=O)NC3=O)ccc2c1 (stereo not drawn),-0.06
19,CC1(C)CC(=O)c2c(nc3ccccc3c2N)C1,-0.29
20,Cc1ccccc1C(=O)Oc1ccc(Sc2ccc(O)cc2)cc1,0.02

row,Compound,efflux inhibition (fraction of control)
1,O=C(NC1CC1)C1CCN(C2CCN(C(=O)Cc3ccc(F)cc3)CC2)CC1,0.27
2,CCc1cc(/C(Cc2ccccn2)=N\O)c(O)cc1O,-0.17
3,CC(=O)NC(CC(C)C)C(=O)NC(Cc1ccccc1)C(N)=O (stereo not drawn) (Ac-Leu-Phe-NH2; configuration not given here),-0.13
4,CN(C)c1ccc(C(CN)c2c[nH]c3ccccc23)cc1 (stereo not drawn),0.09
5,CCn1cc(C(=O)O)c(=O)c2ccc(C)nc21,0.085
6,CN1[C@@H]2CC(OC(=O)[C@H](CO)c3ccccc3)C[C@H]1[C@@H]1O[C@@H]12 (stereo partly drawn),-0.26 and -0.1
7,CCOc1cc2c3c(c1)C(C)=CC(C)(C)N3C(=O)C2=O,-0.13
8,Cc1ccc(C)c(OCCCC(C)(C)C(=O)O)c1,0.05
9,CC1(C)C(=O)OC(C(=O)c2ccc(Cl)cc2)C(C)(C)C1=O (stereo not drawn),-0.01
10,CC1(CC(=O)Nc2ccccc2)NC(=S)N(c2ccccc2)N1 (stereo not drawn),-0.13
11,COc1cc2c(cc1OC)C(C)=NC1(CCCCC1)C2,-0.04
12,Cc1occc(=O)c1O,-0.06
13,COC1CCN(Cc2cn(Cc3ccccc3)nc2-c2cc3ccccc3o2)CC1,-0.14
14,COc1cccc2c(O)cc(=O)n(C)c12,-0.17
15,CCN1C(=O)C(CC(=O)Nc2ccc(F)cc2)N(Cc2ccco2)C1=S (stereo not drawn),-0.04
16,O=C(Cc1ccccc1[N+](=O)[O-])NCc1ccncc1,-0.03
17,O=C1CC2(CCCC2)CC(=O)N1CCCCN1CCN(c2ncccn2)CC1,0.21
18,CCC(=O)c1ccc(OCc2ccc(C(=O)OC)cc2)cc1,-0.045
19,COc1cccc(NC(=O)C2CC(=O)OC23CCOC(C)(C)C3)c1 (stereo not drawn),-0.13

# Target: ATP-binding cassette sub-family B member 6 (Homo sapiens) (UniProt Q9NP58)
# Sequence (Q9NP58 whole entry, looked up): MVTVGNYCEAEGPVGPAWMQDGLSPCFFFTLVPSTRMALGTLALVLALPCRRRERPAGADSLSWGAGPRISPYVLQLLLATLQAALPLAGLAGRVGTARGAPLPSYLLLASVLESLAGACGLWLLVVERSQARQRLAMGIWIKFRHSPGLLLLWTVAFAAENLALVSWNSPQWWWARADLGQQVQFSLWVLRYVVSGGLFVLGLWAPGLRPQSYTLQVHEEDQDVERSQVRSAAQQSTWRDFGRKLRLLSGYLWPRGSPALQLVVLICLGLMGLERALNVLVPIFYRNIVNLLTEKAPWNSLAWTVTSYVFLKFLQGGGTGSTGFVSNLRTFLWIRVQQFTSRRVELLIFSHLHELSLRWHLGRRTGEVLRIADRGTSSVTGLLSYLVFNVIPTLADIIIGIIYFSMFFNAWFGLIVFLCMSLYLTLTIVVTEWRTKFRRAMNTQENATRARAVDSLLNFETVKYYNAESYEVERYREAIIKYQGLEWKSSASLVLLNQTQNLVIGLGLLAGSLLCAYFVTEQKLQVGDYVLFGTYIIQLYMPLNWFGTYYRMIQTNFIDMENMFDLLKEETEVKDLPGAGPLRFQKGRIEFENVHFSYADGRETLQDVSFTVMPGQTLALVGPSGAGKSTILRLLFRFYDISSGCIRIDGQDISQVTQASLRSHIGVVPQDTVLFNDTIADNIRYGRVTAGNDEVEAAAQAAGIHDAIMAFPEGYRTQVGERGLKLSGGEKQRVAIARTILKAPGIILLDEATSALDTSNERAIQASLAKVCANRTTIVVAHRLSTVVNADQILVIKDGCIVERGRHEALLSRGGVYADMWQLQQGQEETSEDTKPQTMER
# Test: ABCB6 transporter inhibitors, pilot screen, K562-ABCB6 cells, flow cytometry, validation set (AID 588550;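 active = inhibition above the screen-wide mean plus 3 SD, about 51%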;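 also: 0% = DMSO wells and 100% = benzethonium chloride 70 µM positive control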)
# Conditions: K562-ABCB6 porphyrin accumulation, 1 h, at 10 µM, hits give high values
row,Compound,inhibition
1,CC(C)(C)OC(=O)N1CC(O)CC1C(=O)OCC(=O)c1ccc(Cl)cc1 (stereo not drawn),-6%
2,O=C(O)c1ccc(OCCn2ccnc2)cc1,16%
3,CCOc1ccc2ccccc2c1CNc1nnnn1C,8%
4,COc1ccccc1N1C(=O)C2CC(C)=C(C)CC2C1=O (stereo not drawn),4%
5,Cc1coc2c1c(C)cc1oc(=O)c(Cc3ccccc3)c(C)c12,1%
6,COc1cc2c3c(c1)C(C)CC(C)(C)N3C(=O)C2=O (stereo not drawn),12%
7,NS(=O)(=O)c1cc2c(cc1Cl)NCNS2(=O)=O,2%
8,O=C(O)C1Cc2ccccc2CN1S(=O)(=O)c1ccccc1 (stereo not drawn),9%
9,COc1cccc(C2CC(=O)C3=C(C2)Nc2ccccc2N(C(=O)CCC(=O)O)C3c2ccc(F)cc2)c1 (stereo not drawn),4%
10,CCC(C(=O)Nc1ccc2c(c1)OCCO2)c1ccccc1 (stereo not drawn),-7%
11,COc1ccc(C2C(C(=O)c3ccco3)=C(O)C(=O)N2CC2CCCO2)cc1 (stereo not drawn),3%
12,C=CCNC(=O)c1ccc(-c2cccc([N+](=O)[O-])c2)o1,4%
13,CC12CCC(C(=O)N(CCC#N)CCC#N)(CC1=O)C2(C)C (stereo not drawn),9%
14,CC(=O)c1c(C)c(C)c2n1CCn1c(C)ccc1-2,-18%
15,COc1cc2cc(C)nc(Cc3cccc4ccccc34)c2cc1OC,-9%
16,Cc1oc2cc(O)cc(O)c2c(=O)c1-c1ccc2c(c1)OCCCO2,8%
17,O=CNC1CCCc2c1[nH]c1ccc(Cl)cc21 (stereo not drawn),-3%
18,COc1ccc2cc(C3(C)NC(=O)NC3=O)ccc2c1 (stereo not drawn),8%
19,CC1(C)CC(=O)c2c(nc3ccccc3c2N)C1,9%
20,Cc1ccccc1C(=O)Oc1ccc(Sc2ccc(O)cc2)cc1,-7%

row,Compound,inhibition
1,O=C(NC1CC1)C1CCN(C2CCN(C(=O)Cc3ccc(F)cc3)CC2)CC1,8%
2,CCc1cc(/C(Cc2ccccn2)=N\O)c(O)cc1O,1%
3,CC(=O)NC(CC(C)C)C(=O)NC(Cc1ccccc1)C(N)=O (stereo not drawn) (Ac-Leu-Phe-NH2; configuration not given here),13%
4,CN(C)c1ccc(C(CN)c2c[nH]c3ccccc23)cc1 (stereo not drawn),-9%
5,CCn1cc(C(=O)O)c(=O)c2ccc(C)nc21,-8%
6,CN1[C@@H]2CC(OC(=O)[C@H](CO)c3ccccc3)C[C@H]1[C@@H]1O[C@@H]12 (stereo partly drawn),-10% and 4%
7,CCOc1cc2c3c(c1)C(C)=CC(C)(C)N3C(=O)C2=O,4%
8,Cc1ccc(C)c(OCCCC(C)(C)C(=O)O)c1,10%
9,CC1(C)C(=O)OC(C(=O)c2ccc(Cl)cc2)C(C)(C)C1=O (stereo not drawn),-4%
10,CC1(CC(=O)Nc2ccccc2)NC(=S)N(c2ccccc2)N1 (stereo not drawn),6%
11,COc1cc2c(cc1OC)C(C)=NC1(CCCCC1)C2,-52%
12,Cc1occc(=O)c1O,3%
13,COC1CCN(Cc2cn(Cc3ccccc3)nc2-c2cc3ccccc3o2)CC1,12%
14,COc1cccc2c(O)cc(=O)n(C)c12,4%
15,CCN1C(=O)C(CC(=O)Nc2ccc(F)cc2)N(Cc2ccco2)C1=S (stereo not drawn),7%
16,O=C(Cc1ccccc1[N+](=O)[O-])NCc1ccncc1,2%
17,O=C1CC2(CCCC2)CC(=O)N1CCCCN1CCN(c2ncccn2)CC1,9%
18,CCC(=O)c1ccc(OCc2ccc(C(=O)OC)cc2)cc1,10%
19,COc1cccc(NC(=O)C2CC(=O)OC23CCOC(C)(C)C3)c1 (stereo not drawn),9%
